Screening data (PubChem)
DAX1 inh-1 – inhibitors of DAX1 repression of SF-1 activated StAR promoter; HEK293T StAR-luciferase reporter, SF-1/DAX-1 repression relief; inhibition, % at 6.8 µM; 370,000 compounds, 1.1% hits;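 active = inhibition above the mean over all tested compounds plus 3 SD, cut at about 3.6% in these data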;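 note: 0% = DAX-1 cells with DMSO and 100% = cells lacking DAX-1 with DMSO; higher inhibition means more luminescence from relief of DAX-1 repression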
hgDAF12 agonist – agonists of H. glycines DAF-12 nuclear receptor | 370,000 compounds, 1.8% hits | activation, % at 6.8 µM | HEK293 GAL4-hgDAF12 UAS-luciferase reporter, agonist luminescence; normalized to butyrate control | AID 687014;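 active = activation above a cutoff set at the mean of all screened compounds plus 3 SD, cut at about 10% in these data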;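 note: 0% = DMSO wells and 100% = sodium butyrate wells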
hcDAF-12 act – H. contortus DAF-12 activation, primary screen; HEK293 hcDAF-12 lit1-tk-luc reporter, luminescence; 0% DMSO, 100% Δ7-dafachronic acid; activation, % at 6.8 µM; 370,000 compounds, 1.4% hits; AID 652067;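 active = activation above the mean of all tested compounds plus 3 SD, cut at about 5.5% in these data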;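 note: 100% = response to 3 µM Δ7-dafachronic acid high control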
ssDAF12 agonist – S. stercoralis DAF-12 activation, primary screen. HEK293 ssDAF-12/GRIP1 lit1-tk-luc reporter, luminescence; % of 3 µM dafachronic acid response. activation, % at 6.8 µM. 370,000 compounds, 1% hits. AID 652126;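 active = activation above the mean over all tested compounds plus 3 SD, cut at about 0.9% in these data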;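 note: 0% = DMSO-only wells and 100% = 3 µM delta7-dafachronic acid wells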
DAX1 inh-2 – inhibits human nuclear receptor DAX1; 340,000 compounds, 0.99% hits; HEK293 Gal4-DAX1 luciferase reporter, luminescence; inhibition, % at 6.75 µM; P51843;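 active = inhibition above the mean over all tested compounds plus 3 SD, cut at about 4.2% in these data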;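 note: 0% = DAX1-transfected cells with DMSO and 100% = empty-vector control cells with DMSO; inhibition shows as a rise in luminescence from relieved DAX1 repression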
Target sequence (P51843 207-470 limits assumed): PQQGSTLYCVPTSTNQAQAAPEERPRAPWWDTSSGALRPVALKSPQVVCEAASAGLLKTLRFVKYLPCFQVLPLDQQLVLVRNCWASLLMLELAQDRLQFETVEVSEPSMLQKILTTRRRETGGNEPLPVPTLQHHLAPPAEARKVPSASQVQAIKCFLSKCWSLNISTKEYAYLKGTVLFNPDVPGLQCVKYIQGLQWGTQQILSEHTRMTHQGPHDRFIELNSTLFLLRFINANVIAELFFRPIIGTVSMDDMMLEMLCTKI
The depositor's hits bear a star; x = no result given. A selection: hits, their analogues and other compounds. The true share with any hit is near 4.1%.

SMILES	DAX1 inh-1	hgDAF12 agonist	hcDAF-12 act	ssDAF12 agonist	DAX1 inh-2
CCOc1ccc(NC(=O)COC(=O)CCN2C(=O)C3CC=CCC3C2=O)cc1OCC (centres undefined)	0	-1	-2	-1	0
Cc1ccc(CNC(=O)OC(C)(C)C)c(/C=C/S(=O)(=O)NCc2ccc(F)cc2)c1	-2	-1	-3	-1	x
C[C@H]1[C@H](N)CC[C@@]23CCCN2C(=O)CCC[C@@H]13	x	-1	0	-2	x
Cc1nn(C)c(C)c1NC(=O)CCl	-1	-7	4	1.2*	1
Cc1ccc(-n2c(C)cc(C)c(C#N)c2=O)cc1C	0	-3	-2	-2	-1
Cc1cc(NC(=O)Cc2ccccc2)no1	0	0	2	-1	-1
CN1CCN(c2ccc3c(c2)Oc2ccccc2CN(Cc2cn(Cc4ccc(F)cc4)nn2)S3(=O)=O)CC1	-1	-1	1	0	x
CC(=O)Nc1ccc(/C(C)=N/NC(=O)c2ccc(F)cc2)cc1	0	5	-1	-1	0
Cc1ccc(NC(=S)NC(=O)c2ccc(-c3ccc(Cl)cc3)o2)c(O)c1	0	2	3	2.5*	1
Cc1cc(O)c(C(=O)c2ccccc2C(=O)O)cc1C	0	0	6.4*	-1	1
COc1cc(N2CCC(O)CC2)ccc1Nc1nnc(Cl)c(Nc2ccccc2S(C)(=O)=O)n1	x	x	x	x	-2
CCS(=O)(=O)Nc1c(C(=O)OC)[nH]c2ccccc12	0	-2	3	0	0
CCN1CCN(Cc2ccc(NC(=O)Nc3ccccc3OC)cc2)CC1	1	12*	5	0	2
CC(=O)c1ccc(Oc2ncnc3sccc23)cc1	3	11*	2	-1	3
Cc1ccc(-n2c(SCC(=O)N/N=C/C=C\c3ccccc3[N+](=O)[O-])nnc2-c2ccccc2)cc1	1	-4	2	-1	x
Cc1cc(NC(=O)C(C)SCC(=O)OCC(=O)N(C)c2ccccc2)no1 (centres undefined)	1	2	-1	-1	4.6*
COCC(=O)N(C)C[C@@H]1Oc2cc(-c3ccc(F)cc3)ccc2S(=O)(=O)N([C@H](C)CO)C[C@H]1C	1	-4	-1	-1	0
Cc1ccc(S(=O)(=O)N(C)CC(=O)N2CCCCCCC2)cc1	-1	0	0	-1	-2
COc1ccc(-c2cc(-c3nnc(SCC(=O)NC4CCCCC4)n3N)[nH]n2)cc1	-2	3	2	0	x
CC(=O)/C(=N\Nc1ccccc1)Sc1nnc(-c2ccccc2)n1-c1ccccc1	0	1	-1	-1	0
CC(C)Oc1ccc(CNC(=O)CCCN2C(=O)C(c3ccccc3)Oc3cccnc32)cc1 (centres undefined)	-1	1	-1	-1	1
Cc1nc2c(-c3ccc(Cl)cc3)cnn2c(N)c1-c1ccc(F)cc1	-1	-9	-5	-3	1
COc1cccc(/C=C/C(=O)OCC(=O)N2CCCC2)c1OC	4.4*	3	0	-1	1
Cc1cccc(OCC(=O)Nc2ccc3c(c2)OCO3)c1C	0	2	-1	-1	1
O=S1(=O)CC2c3ccccc3CCN2CN1CCc1ccccc1 (centres undefined)	0	0	-1	-1	x
SMILES	DAX1 inh-1	hgDAF12 agonist	hcDAF-12 act	ssDAF12 agonist	DAX1 inh-2
Cc1ccc2c(Cl)c(C(=O)Nc3cc(C)on3)sc2c1	1	5	1	0	5.2*
CCN1CCCC1CNC(=O)Cn1cc2c(n1)CCC(C)C2 (centres undefined)	0	3	3	-1	4.5*
CC(=O)NC(C)C(=O)N1CCCC1C(=O)N1CCCC1C(=O)NC(C)C(=O)NC1C(=O)NC(CC(C)C)C(=O)NC2CCCCNC(=O)CCC(C(=O)NC(Cc3ccc(O)cc3)C(=O)O)NC(=O)C3CCC(=O)OCC(NC(=O)C4CCCN4C(=O)C(Cc4c[nH]c5ccccc45)NC2=O)C(=O)NC(CC(=O)OC1C)C(=O)NC(Cc1c[nH]c2ccccc12)C(=O)N3 (centres undefined)	0	-2	-1	0	x
O=C1c2ccccc2C(=O)C1c1ccc(Cl)cc1	2	6	3	-1	1
Cc1cc(NC(=O)Cn2nnc(-c3ccccc3NC(=O)c3ccccc3F)n2)no1	0	2	-1	1.4*	2
O=C(NCCSc1c[nH]c2ccccc12)c1ccco1	1	5	5.9*	0	0
COc1cccc(-c2cc3nc4c(c(NCC(C)(C)CN(C)C)n3n2)CCCC4)c1	2	6	0	-2	4.3*
Cc1[nH]c2ccccc2c1C(=O)COC(=O)c1ccc([N+](=O)[O-])s1	0	1	4	1.0*	-1
C#CCn1c(C)cc(C)c(S(=O)(=O)c2ccccc2)c1=O	3	11*	2	-1	3
CC1(C)SC(=S)N(/N=C/c2cccnc2)C1N(O)C(=O)Nc1ccccc1 (centres undefined)	0	-1	0	0	6.2*
NC(=O)c1cccc(C(N)=O)n1	0	2	-1	-2	6.1*
Fc1ccc(Nc2nc(N3CCOCC3)nc(N3CCOCC3)n2)cc1	0	0	-2	-1	1
O=C(Nc1ccccc1NC(=O)c1csnn1)c1csnn1	0	1	1	-1	1
Nc1c2c(nc3ccccc13)CCCC2=O	1	3	6.5*	1	2
FC(F)(F)C1=NNC(c2ccc3ccccc3c2)=NN1	1	12*	1	0	0
Cc1cc(C)c(C(=O)COc2cccnc2[N+](=O)[O-])cc1C	0	-4	-1	-1	0
Clc1nnc(NN=C2CCCC2)c2ccccc12	0	4	4	1.3*	4
COc1ccccc1CC(=O)NC1CC1	1	0	1	-1	0
CC1(c2ccccc2)NC(=O)N(CC(=O)N2CCN(S(=O)(=O)c3cccs3)CC2)C1=O (centres undefined)	-1	-1	-1	-1	0
